The target in assay [1] is Aryl hydrocarbon receptor (Homo sapiens) (UniProt P35869). Kind of assay: qHTS assay to identify small molecule that activate the aryl hydrocarbon receptor (AhR) signaling pathway (AID 743085).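 Also: HG2L7.5c1 human HepG2 liver cells with stably integrated DRE-driven firefly reporter; nearly all actives have a fitted effect of over 15% in size.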 Particulars: HepG2 AhR-luc (HG2L7.5c1), luciferase, 24 h; series mostly up to 70.3 µM. The gist of the method:
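AhR agonist activity is inferred from enhanced light output of a DRE-controlled firefly luciferase reporter in HepG2 cells, measured with ONE-Glo following 24 h treatment at 37C.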

The nature of assay [2]: qHTS assay to identify small molecule that activate the aryl hydrocarbon receptor (AhR) signaling pathway - cell viability counter screen (AID 743086).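 Also: HepG2 liver cells carrying the AhR DRE luciferase reporter; nearly all actives have a fitted effect of over 45% in size.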 The following applies: HepG2-AhR-luc viability, CellTiter-Fluor, 24 h; series mostly up to 70.3 µM. In outline:
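HepG2-AhR-luc (HG2L7.5c1) cells, 4000/well, treated 24 h at 37 C with compound; viability measured as CellTiter-Fluor fluorescence after 30 min in the same wells as the luciferase read.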
Background: Quantitative high-throughput screening tests each substance at several concentrations.

The target of assay [3] is Peroxisome proliferator-activated receptor gamma (Homo sapiens) (UniProt P37231). Nature of the assay: qHTS assay to identify small molecule agonists of the peroxisome proliferator-activated receptor gamma (PPARg) signaling pathway (AID 743094; active = well fitted activation curve with a large enough effect in the signal ratio in the repeat runs, not every such curve was filed as active; the % refers to the signal ratio). The following applies: HEK293H PPARg-UAS-bla, beta-lactamase FRET ratio, 17 h; series mostly up to 57 µM. In outline: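 Beta-lactamase FRET fluorescence was the read-out after a 1 h room-temperature substrate step, following 17 h compound treatment at 37C of HEK293H cells expressing a UAS-driven bla reporter responsive to PPARg.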

Assay [4] is described as follows: qHTS assay to identify small molecule antagonists of the peroxisome proliferator-activated receptor gamma (PPARg) signaling pathway - cell viability counter screen (AID 743194). Also: nearly all actives have a fitted effect of over 55% in size. Particulars: PPARg-bla HEK293H viability, CellTiter-Glo luminescence, 17 h, co-treated with 50 nM rosiglitazone; series mostly up to 62.6 µM. In outline:
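Cytotoxicity counter screen in PPARg-bla HEK293H cells, same wells as reporter assay. Compounds plus 50 nM rosiglitazone (final) for 17 h at 37 C, then viability read by CellTiter-Glo luminescence.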

The nature of assay [5]: qHTS assay for small molecule agonists of the antioxidant response element (ARE) signaling pathway - cell viability counter screen (AID 743203; calls by dose curve; also: nearly all actives have a fitted effect of over 55% in size). Particulars: ARE-bla HepG2 viability, CellTiter-Glo luminescence, 16 h; series mostly up to 73.3 µM. The gist of the method:
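HepG2 cells carrying ARE-driven beta-lactamase; 2,000 cells/well; 5 hrs plating; compound pinned from DMSO; 16 hrs 37C/5% CO2; CellTiter-Glo added; 30 min RT; luminescence.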

Assay [6] in a line: qHTS assay for small molecule activators of the heat shock response signaling pathway - cell viability counter screen (AID 743209). Also: nearly all actives have a fitted effect of over 50% in size. Particulars: HSE-bla HeLa viability, CellTiter-Glo luminescence, 5 h; series mostly up to 62.6 µM. In outline: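 Luminescence from CellTiter-Glo, added after the beta-lactamase FRET read, gave the viability signal. Cells were HSE-bla HeLa treated with DMSO-dissolved compounds for 5 h at 37 C following overnight plating.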

A short description of assay [7]: qHTS assay for small molecule activators of the heat shock response signaling pathway (AID 743210; active = well fitted activation curve with a large enough effect in the signal ratio in the repeat runs, with a control signal flat, not every such curve was filed as active; the % refers to the signal ratio). The following applies: HeLa HSE-bla reporter, beta-lactamase ratio, 5 h; series mostly up to 62.6 µM. In outline: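 HSE-bla HeLa cells (beta-lactamase reporter under heat shock response elements), plated overnight, then exposed to compounds 5 h at 37 C; LiveBLAzer B/G FRET substrate added, 2.5 h at room temperature, fluorescence intensity read.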

In assay [8] the target is Peroxisome proliferator-activated receptor gamma (Homo sapiens) (UniProt P37231). Nature of the assay: qHTS assay to identify small molecule antagonists of the peroxisome proliferator-activated receptor gamma (PPARg) signaling pathway (AID 743191; calls by dose curve; also: nearly all actives have a fitted effect of over 30% in size). The following applies: HEK293H PPARg-UAS-bla, beta-lactamase ratio, antagonist, 17 h; series mostly up to 62.6 µM. The gist of the method:
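GeneBLAzer PPARg UAS-bla HEK293H cells, 5 h post-plating, exposed to compounds 17 h at 37C. LiveBLAzer B/G FRET substrate added for 1 h at room temperature; beta-lactamase reporter read by fluorescence intensity.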

Assay [9] is described as follows: qHTS assay for small molecule agonists of the antioxidant response element (ARE) signaling pathway (AID 743202; active = well fitted activation curve with a large enough effect in the signal ratio in the repeat runs, not every such curve was filed as active; the % refers to the signal ratio; also: potency is read from the fitted curve at half-maximal effect). Particulars: HepG2 ARE-bla reporter, beta-lactamase FRET, 16 h; series mostly up to 73.3 µM. The gist of the method:
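ARE-bla HepG2 cells (beta-lactamase reporter under the antioxidant response element), plated 5 hours, then exposed to compounds 16 hours at 37 C. LiveBLAzer B/G FRET substrate added for 2 hours at room temperature; fluorescence intensity read.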

The nature of assay [10]: qHTS assay to identify small molecule agonists of the peroxisome proliferator-activated receptor delta (PPARd) signaling pathway - cell viability counter screen (AID 743211). Also: nearly all actives have a fitted effect of over 55% in size. Particulars: PPARd-bla HEK293H viability, CellTiter-Glo luminescence, 17 h; series mostly up to 62.6 µM. In outline:
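qHTS cell viability: PPARd-bla HEK293H; 17 h cpd, 37C; CellTiter-Glo, luminescence at 30 min RT.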

Records with an inconclusive call do not appear. Values without a mark were called inactive. Active and inactive are the calls of the source. Unless noted, calls follow the shape of the dose curve; as a rule, active = well fitted curve in the direction sought with a large enough effect in the repeat runs; inconclusive = weak or mixed curves; inactive = no such curve, though single readings can be large; an effect the other way counts as inactive or inconclusive.

Here are results for 30 molecules from PubChem BioAssay (Tox21).

Aryl hydrocarbon receptor (Homo sapiens), sequence (P35869 whole entry, looked up): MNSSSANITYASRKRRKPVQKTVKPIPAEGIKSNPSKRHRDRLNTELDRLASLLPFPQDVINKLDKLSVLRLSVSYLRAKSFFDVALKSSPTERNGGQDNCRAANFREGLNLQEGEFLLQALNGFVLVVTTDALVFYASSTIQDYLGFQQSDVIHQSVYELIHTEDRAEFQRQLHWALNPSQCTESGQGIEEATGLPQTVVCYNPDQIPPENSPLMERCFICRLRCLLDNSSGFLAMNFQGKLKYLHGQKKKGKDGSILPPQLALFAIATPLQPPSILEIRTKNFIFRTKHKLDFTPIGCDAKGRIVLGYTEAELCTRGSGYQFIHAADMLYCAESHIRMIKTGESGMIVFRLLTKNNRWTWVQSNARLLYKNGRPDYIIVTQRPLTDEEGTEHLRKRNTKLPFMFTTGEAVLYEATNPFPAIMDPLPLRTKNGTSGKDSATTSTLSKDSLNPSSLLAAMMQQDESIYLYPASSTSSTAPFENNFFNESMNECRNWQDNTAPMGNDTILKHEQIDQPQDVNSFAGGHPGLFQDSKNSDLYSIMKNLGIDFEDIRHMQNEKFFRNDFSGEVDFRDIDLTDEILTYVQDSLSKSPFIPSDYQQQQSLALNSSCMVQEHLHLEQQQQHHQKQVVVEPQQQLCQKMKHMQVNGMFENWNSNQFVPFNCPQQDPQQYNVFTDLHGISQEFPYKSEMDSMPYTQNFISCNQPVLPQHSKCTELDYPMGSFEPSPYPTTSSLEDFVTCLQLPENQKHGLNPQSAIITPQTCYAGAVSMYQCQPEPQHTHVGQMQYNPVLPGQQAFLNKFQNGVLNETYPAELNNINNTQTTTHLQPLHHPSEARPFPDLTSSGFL
Peroxisome proliferator-activated receptor gamma (Homo sapiens), sequence (P37231 whole entry, looked up): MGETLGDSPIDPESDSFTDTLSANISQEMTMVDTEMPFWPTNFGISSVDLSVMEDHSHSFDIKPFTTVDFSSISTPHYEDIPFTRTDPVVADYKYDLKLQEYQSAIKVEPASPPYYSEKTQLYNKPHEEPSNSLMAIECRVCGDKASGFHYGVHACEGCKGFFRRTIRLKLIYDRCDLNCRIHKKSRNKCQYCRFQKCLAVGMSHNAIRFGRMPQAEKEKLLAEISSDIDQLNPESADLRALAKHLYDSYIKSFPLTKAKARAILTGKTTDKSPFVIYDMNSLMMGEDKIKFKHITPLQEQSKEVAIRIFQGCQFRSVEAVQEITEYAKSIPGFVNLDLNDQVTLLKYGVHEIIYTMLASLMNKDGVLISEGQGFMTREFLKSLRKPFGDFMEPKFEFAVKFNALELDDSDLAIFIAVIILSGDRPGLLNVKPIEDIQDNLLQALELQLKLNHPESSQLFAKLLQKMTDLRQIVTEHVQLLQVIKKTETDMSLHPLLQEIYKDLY

Turning to `N=C(N)N`, the Potency result in assay [1] and in assay [6] was “inactive” in each case. Also, the outcome in assay [2], in assay [3], in assay [4], in assay [5] and in [7] was inactive.

As to `O=c1c(O)c(O)c1=O`, the Potency entry in assay [1], in assay [9] and in [6] was “inactive” in each case. Further, the result in assay [2], in [8], in assay [4], in assay [5], in assay [7] and in assay [10] was inactive.

As to `C=CCOC(=O)CCCCCCCC`, the Potency result in assay [1], in assay [9] and in [6] was “inactive” each time. The molecule was called inactive in [2], in assay [3], in assay [4], in assay [5] and in assay [7].

As for `CC[N+](C)(CC)CC`, the Potency result in [1], in [9] and in [6] was “inactive” throughout. The outcome in assay [2], in [3], in assay [4], in assay [5], in [7] and in assay [10] was inactive.

For `Cc1ccc(OC(=O)CC(C)C)cc1`, the Potency result in assay [1], in assay [9] and in assay [6] was “inactive” throughout. Also, the outcome in assay [2], in [3], in [4], in [5], in assay [7] and in assay [10] was inactive.

For the molecule `CCOCCOCCOC(C)=O`, the Potency result in assay [1], in [9] and in assay [6] was “inactive” each time. Moreover, the call in assay [2], in assay [3], in assay [4], in [5], in assay [7] and in [10] was inactive.

For the molecule `Cc1ccccc1OCC(=O)O`, the Potency entry in [1] and in [9] was “inactive” each time. Also, the call in assay [2], in assay [3], in assay [4], in [5], in assay [7] and in assay [10] was inactive.

As for `O=C(CCBr)N1CCN(C(=O)CCBr)CC1`, the Potency entry in assay [1] and in assay [6] was “inactive” throughout. For the same molecule, the call in [2], in assay [8], in assay [4], in assay [5], in [7] and in [10] was inactive. Further, the Potency in [9] was 13.3 µM (active).

For `CCCCN(CCCC)CCCCCCN(CCCC)CCCC`, the Potency result in assay [1], in [9] and in assay [6] was “inactive” in each case. For the same molecule, the molecule was classed as inactive in [2], in [8], in [4], in [5], in assay [7] and in assay [10].

For `CC/C=C/CCCCCCCCCCOC(C)=O`, the Potency entry in [1] and in assay [9] was “inactive” throughout. Besides, the outcome in assay [2], in [3], in assay [5], in [7] and in [10] was inactive.

On to `C=CCCCCCCCCOC(C)=O`, for which the Potency entry in assay [1], in assay [9] and in [6] was “inactive” throughout. For the same molecule, the result in [2], in assay [3], in [4], in [5], in [7] and in [10] was inactive.

With `O=C(c1ccccc1)c1cccc(O)c1`, the Potency entry in [1] and in assay [6] was “inactive” in each case. The call in assay [2], in assay [3], in assay [5], in assay [7] and in [10] was inactive.

With `CCCCCCCCCCCCCCCC/C=C/C1CC(=O)OC1=O` (stereo not drawn), the Potency entry in assay [1] and in assay [9] was “inactive” throughout. Besides, the outcome in [2], in assay [3], in assay [4], in assay [5], in assay [7] and in [10] was inactive.

In the case of `C[Si](C)(C)O[Si](O)(O)O`, the Potency entry in assay [1], in [9] and in assay [6] was “inactive” each time. The outcome in assay [2], in [3], in assay [4], in assay [5] and in [10] was inactive.

As to `CCCC(C)C(O)CC` (stereo not drawn), the Potency result in [1] and in assay [9] was “inactive” in each case. Further, the molecule was called inactive in assay [2], in assay [3], in assay [4], in assay [5] and in assay [10].

With `CC(=O)Nc1ccc(S(=O)(=O)Nc2cc(C)on2)cc1`, the Potency entry in assay [1], in assay [9] and in assay [6] was “inactive” in each case. For the same molecule, the molecule was classed as inactive in assay [2], in assay [3], in assay [4], in assay [5], in assay [7] and in assay [10].

For the molecule `O=C(O)/C=C(\CC(=O)O)C(=O)O`, the Potency result in [1], in [9] and in assay [6] was “inactive” each time. In addition, the call in assay [2], in [3], in assay [4], in assay [5], in assay [7] and in assay [10] was inactive.

`Cc1cc(C)c(C)c(C)c1`: the Potency entry in [1] and in assay [6] was “inactive” in each case. The call in assay [2], in assay [3], in assay [4], in assay [5] and in assay [10] was inactive.

Take `N=C(N)S(=O)O`: the Potency result in [1], in assay [9] and in assay [6] was “inactive” in each case. The result in [2], in assay [8], in assay [4], in assay [5], in [7] and in assay [10] was inactive.

Consider `CCC(C)(C)C`, for which the Potency result in assay [1], in assay [9] and in [6] was “inactive” each time. In addition, the molecule was classed as inactive in assay [2], in assay [3], in assay [4], in assay [5], in assay [7] and in assay [10].

With `Cc1ccc(O)c(C(=O)c2ccccc2)c1`, the Potency entry in assay [1], in assay [9] and in assay [6] was “inactive” each time. Moreover, the molecule was called inactive in assay [2], in assay [3], in assay [4], in [5], in assay [7] and in assay [10].

For `CC1(C)CC(N)CC(C)(C)N1`, the Potency result in assay [1] and in assay [9] was “inactive” throughout. Besides, the outcome in assay [2], in [3], in [4], in [5], in [7] and in assay [10] was inactive.

For `CCCCS`, the Potency result in [1], in assay [9] and in assay [6] was “inactive” each time. Also, the result in assay [2], in assay [3], in [4], in assay [5] and in assay [7] was inactive.

Turning to `CC(C)(C)OC(=O)c1ccccc1C(=O)O`, the Potency entry in [1], in assay [9] and in assay [6] was “inactive” throughout. For the same molecule, the call in assay [2], in [8], in assay [4] and in [5] was inactive.

In the case of `CCN(CC)CC`, the Potency entry in assay [1], in assay [9] and in assay [6] was “inactive” in each case. Further, the result in assay [2], in assay [3], in assay [4], in assay [5], in assay [7] and in assay [10] was inactive.

For the molecule `COc1ccc(Cl)cc1C`, the Potency entry in assay [1] and in assay [6] was “inactive” each time. In addition, the molecule was classed as inactive in assay [2], in assay [3], in assay [4], in assay [5] and in [7].

Turning to `COc1cc(OC)cc(OC)c1`, the Potency result in [1], in assay [9] and in assay [6] was “inactive” in each case. The outcome in assay [2], in assay [8], in assay [4], in [5], in assay [7] and in assay [10] was inactive.

`CC(C)c1cc(C(C)C)cc(C(C)C)c1`: the Potency entry in assay [1], in [9] and in [6] was “inactive” each time. The result in assay [2], in assay [3], in [4], in assay [5], in [7] and in assay [10] was inactive.

On to `O=P(O)(O)C(O)(Cc1cccnc1)P(=O)(O)O`, for which the Potency entry in assay [1] and in [6] was “inactive” each time. Further, the molecule was called inactive in [2], in [3], in assay [4], in assay [5], in assay [7] and in assay [10].

Turning to `CC(C)(O)CCCC1=CCC(C=O)CC1` (stereo not drawn), the Potency entry in assay [1] and in [6] was “inactive” in each case. The call in [2], in assay [3], in assay [4], in assay [5], in assay [7] and in assay [10] was inactive.
